ChEMBL document CHEMBL3988442, “University of Dundee, Small-Polar-MMV Screening Library” (2021)
For some of these results: Results with a measured potency or affinity are listed apart.

How the values were obtained:
Design in all cases: scale not given: direction of the effect not stated beside the values
[1] = target: Protein translocase subunit SecA (Escherichia coli (strain K12)) (UniProt P10408); assay: Assay to Identify E. coli SecA ATPase Inhibitors; type: functional; details: 30 µM
[2] = target: T1, Ubiquitin-activating enzyme e1, putative (Leishmania donovani (strain BPK282A1)) (UniProt E9BSI1); assay: Leishmania donovani Ubiquitin Activating Enzyme (LdE1); type: functional; details: 30 µM
T1 sequence (whole entry): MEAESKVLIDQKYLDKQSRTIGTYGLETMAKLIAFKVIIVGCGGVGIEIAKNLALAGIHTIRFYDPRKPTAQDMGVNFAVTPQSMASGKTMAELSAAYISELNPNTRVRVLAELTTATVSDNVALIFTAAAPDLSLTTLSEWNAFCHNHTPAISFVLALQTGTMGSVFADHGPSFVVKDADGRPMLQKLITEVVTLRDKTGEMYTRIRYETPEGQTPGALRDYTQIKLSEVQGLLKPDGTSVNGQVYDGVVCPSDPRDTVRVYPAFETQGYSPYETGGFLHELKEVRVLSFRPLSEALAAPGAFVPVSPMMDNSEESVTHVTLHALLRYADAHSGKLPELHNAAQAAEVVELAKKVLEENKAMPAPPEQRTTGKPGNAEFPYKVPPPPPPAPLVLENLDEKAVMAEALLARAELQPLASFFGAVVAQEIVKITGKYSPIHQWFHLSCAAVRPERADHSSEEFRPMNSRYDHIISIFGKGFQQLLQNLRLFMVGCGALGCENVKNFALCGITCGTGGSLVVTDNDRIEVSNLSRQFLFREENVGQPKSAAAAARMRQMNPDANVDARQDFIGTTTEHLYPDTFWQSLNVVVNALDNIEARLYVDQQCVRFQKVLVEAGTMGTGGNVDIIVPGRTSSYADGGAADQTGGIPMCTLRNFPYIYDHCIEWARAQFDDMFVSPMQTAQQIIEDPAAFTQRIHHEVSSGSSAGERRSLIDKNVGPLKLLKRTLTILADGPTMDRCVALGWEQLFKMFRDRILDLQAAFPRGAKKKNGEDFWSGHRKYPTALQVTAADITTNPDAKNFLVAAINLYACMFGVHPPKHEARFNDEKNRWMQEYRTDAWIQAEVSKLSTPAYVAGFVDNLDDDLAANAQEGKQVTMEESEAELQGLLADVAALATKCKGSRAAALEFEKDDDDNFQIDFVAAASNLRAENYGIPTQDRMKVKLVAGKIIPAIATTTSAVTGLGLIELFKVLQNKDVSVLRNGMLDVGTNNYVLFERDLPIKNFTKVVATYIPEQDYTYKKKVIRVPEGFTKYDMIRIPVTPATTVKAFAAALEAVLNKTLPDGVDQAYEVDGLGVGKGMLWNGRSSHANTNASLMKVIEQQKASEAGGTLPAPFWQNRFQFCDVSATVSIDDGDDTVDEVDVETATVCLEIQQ

[3] = target: AMP-activated protein kinase, AMPK (Homo sapiens) (UniProt P54646+O43741+P54619+Q9UGJ0+Q9Y478+Q13131+Q9UGI9); assay: AMP-dependent Kinase enzyme assay. An in vitro enzyme assay that detects ADP turnover that is directly proportional to AMPK activity. This uses naive AMPK that is activated during the assay with MK-8722; type: functional; details: 30 µM
[4] = target: Sialic acid-binding Ig-like lectin 9 (Homo sapiens) (UniProt Q9Y336); assay: Hs-Siglec9 ALPHAscreen SOP 20170721; details: 10 µM
[5] = tested on: Trypanosoma cruzi; assay: Trypanosoma cruzi phosphomannomutase and mannose-1-phosphate guanylyltransferase assay; type: functional; details: 10 µM
[6] = target: T2, Arginase-2, mitochondrial (Homo sapiens) (UniProt P78540); assay: in vitro enzyme assay to detect the production of urea directly proportional to the activity of Arginase II; type: functional; details: 33.3 µM; note: in the data most compounds retested in dose-response had high values
T2 sequence (whole entry): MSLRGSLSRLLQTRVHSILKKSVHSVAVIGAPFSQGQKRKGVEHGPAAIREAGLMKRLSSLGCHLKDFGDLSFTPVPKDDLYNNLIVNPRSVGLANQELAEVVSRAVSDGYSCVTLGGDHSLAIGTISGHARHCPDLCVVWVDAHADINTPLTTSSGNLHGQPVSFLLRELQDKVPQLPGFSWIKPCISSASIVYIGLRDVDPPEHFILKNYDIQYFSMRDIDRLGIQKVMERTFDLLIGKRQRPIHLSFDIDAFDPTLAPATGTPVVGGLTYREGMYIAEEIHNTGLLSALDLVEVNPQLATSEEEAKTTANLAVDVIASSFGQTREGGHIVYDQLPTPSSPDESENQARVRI

[7] = target: T3, Proteasome subunit beta (Trypanosoma cruzi) (UniProt O96673); assay: Trypanosoma cruzi proteasome chymotrypsin-like activity (TcProtChymo) assay.; note: in the data most compounds retested in dose-response had high values; type: functional; details: 9.37 µM
T3 sequence (whole entry): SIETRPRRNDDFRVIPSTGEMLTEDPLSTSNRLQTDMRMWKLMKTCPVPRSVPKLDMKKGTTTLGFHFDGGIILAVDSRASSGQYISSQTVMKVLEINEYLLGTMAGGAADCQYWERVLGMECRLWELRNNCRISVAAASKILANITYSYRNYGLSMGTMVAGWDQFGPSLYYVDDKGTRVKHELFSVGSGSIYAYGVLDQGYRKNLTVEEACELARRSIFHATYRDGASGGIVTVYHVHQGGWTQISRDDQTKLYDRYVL

[8] = species: Homo sapiens; assay: To identify inhibition of the IFN signalling (Jak-Stat) pathway via expression of an eGFP reporter gene under the control of an IFN-stimulated response element (ISRE) containing MxA promoter.; type: functional; details: 30 µM
[9] = target: T4, Tyrosyl-tRNA synthetase, putative (Trypanosoma cruzi (strain CL Brener)) (UniProt Q4DSP6); assay: Trypanosoma cruzi tyrosyl tRNA synthetase (TcYRS) _High Tyrosine SOP; type: functional; details: 30 µM; note: in the data most compounds retested in dose-response had high values
T4 sequence (whole entry): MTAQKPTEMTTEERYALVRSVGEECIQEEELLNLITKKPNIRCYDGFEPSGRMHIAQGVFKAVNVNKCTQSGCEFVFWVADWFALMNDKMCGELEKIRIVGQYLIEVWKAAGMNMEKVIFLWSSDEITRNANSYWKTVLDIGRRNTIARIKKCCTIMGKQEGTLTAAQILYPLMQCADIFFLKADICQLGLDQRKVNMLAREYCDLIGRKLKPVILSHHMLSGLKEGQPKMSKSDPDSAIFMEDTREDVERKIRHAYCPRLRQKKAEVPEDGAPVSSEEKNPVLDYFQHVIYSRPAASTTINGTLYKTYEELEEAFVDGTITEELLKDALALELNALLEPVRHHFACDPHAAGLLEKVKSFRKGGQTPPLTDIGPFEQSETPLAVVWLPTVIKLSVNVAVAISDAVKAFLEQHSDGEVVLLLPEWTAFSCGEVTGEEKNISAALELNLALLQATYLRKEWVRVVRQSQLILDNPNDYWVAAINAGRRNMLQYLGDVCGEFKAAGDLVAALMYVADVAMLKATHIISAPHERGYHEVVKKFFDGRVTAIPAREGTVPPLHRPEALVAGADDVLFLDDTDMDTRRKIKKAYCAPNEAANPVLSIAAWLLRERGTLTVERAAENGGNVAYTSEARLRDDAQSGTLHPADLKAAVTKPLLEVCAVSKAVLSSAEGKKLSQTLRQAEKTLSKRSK

[10] = target: T4, Tyrosyl-tRNA synthetase, putative (Trypanosoma cruzi (strain CL Brener)); assay: Trypanosoma cruzi tyrosyl tRNA synthetase (TcYRS) SOP; type: functional; details: 30 µM
[11] = target: Chromo domain-containing protein 1 (Saccharomyces cerevisiae (strain ATCC 204508 / S288c) (Baker's yeast)) (UniProt P32657); assay: ScCHD-1 Enzyme Inhibition Assay; type: functional; details: 30 µM; note: in the data most compounds retested in dose-response had high values
Chromo domain-containing protein 1 (Saccharomyces cerevisiae (strain ATCC 204508 / S288c) (Baker's yeast)), sequence (P32657 whole entry, the tested form may be a part): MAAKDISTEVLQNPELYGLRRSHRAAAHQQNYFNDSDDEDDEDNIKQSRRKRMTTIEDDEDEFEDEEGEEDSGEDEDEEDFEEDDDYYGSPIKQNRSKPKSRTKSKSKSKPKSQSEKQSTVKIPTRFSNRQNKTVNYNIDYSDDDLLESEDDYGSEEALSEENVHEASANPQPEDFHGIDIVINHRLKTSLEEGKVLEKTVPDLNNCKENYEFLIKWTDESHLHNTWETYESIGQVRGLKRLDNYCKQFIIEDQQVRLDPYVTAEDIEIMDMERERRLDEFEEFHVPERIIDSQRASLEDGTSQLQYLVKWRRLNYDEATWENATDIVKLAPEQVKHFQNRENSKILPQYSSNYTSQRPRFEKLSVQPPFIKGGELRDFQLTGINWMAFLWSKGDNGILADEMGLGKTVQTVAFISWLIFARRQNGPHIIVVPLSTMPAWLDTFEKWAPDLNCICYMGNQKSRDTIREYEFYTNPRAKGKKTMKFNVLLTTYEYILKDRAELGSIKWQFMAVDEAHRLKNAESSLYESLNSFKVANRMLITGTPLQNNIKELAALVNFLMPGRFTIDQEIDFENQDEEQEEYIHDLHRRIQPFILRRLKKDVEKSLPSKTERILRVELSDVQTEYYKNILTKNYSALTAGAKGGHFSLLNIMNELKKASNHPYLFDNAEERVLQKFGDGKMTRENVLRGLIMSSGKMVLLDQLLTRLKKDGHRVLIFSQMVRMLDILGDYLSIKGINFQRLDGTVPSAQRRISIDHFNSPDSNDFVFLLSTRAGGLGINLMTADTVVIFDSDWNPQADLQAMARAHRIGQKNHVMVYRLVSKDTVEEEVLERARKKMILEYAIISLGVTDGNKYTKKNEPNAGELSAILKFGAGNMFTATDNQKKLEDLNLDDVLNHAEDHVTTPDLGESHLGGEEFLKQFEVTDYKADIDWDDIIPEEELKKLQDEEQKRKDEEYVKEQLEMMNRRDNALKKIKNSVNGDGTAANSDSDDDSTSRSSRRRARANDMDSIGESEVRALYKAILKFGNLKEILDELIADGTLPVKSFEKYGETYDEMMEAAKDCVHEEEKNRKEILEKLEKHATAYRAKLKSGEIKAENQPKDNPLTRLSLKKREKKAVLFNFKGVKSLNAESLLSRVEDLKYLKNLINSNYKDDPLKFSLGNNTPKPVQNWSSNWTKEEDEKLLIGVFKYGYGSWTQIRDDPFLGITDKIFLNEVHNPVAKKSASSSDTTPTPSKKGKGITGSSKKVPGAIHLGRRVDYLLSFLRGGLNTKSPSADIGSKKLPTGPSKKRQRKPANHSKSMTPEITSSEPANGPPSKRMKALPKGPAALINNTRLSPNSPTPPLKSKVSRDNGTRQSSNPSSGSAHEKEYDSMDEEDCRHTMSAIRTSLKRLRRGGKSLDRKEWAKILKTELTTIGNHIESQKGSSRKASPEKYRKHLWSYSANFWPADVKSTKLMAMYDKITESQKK

Sialic acid-binding Ig-like lectin 9 (Homo sapiens), sequence (Q9Y336 whole entry): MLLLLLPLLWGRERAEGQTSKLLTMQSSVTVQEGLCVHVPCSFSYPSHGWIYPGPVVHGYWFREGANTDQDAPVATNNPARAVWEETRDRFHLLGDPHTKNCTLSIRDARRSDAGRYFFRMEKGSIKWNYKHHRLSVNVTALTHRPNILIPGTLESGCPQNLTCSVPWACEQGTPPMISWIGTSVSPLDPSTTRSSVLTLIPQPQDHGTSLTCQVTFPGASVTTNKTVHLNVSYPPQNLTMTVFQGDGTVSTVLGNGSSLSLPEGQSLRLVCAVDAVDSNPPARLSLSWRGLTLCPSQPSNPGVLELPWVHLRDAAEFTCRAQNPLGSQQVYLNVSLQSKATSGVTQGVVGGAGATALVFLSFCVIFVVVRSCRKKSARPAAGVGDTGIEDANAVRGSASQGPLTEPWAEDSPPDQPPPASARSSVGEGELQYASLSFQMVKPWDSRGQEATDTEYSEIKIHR
Protein translocase subunit SecA (Escherichia coli (strain K12)), sequence (P10408 whole entry): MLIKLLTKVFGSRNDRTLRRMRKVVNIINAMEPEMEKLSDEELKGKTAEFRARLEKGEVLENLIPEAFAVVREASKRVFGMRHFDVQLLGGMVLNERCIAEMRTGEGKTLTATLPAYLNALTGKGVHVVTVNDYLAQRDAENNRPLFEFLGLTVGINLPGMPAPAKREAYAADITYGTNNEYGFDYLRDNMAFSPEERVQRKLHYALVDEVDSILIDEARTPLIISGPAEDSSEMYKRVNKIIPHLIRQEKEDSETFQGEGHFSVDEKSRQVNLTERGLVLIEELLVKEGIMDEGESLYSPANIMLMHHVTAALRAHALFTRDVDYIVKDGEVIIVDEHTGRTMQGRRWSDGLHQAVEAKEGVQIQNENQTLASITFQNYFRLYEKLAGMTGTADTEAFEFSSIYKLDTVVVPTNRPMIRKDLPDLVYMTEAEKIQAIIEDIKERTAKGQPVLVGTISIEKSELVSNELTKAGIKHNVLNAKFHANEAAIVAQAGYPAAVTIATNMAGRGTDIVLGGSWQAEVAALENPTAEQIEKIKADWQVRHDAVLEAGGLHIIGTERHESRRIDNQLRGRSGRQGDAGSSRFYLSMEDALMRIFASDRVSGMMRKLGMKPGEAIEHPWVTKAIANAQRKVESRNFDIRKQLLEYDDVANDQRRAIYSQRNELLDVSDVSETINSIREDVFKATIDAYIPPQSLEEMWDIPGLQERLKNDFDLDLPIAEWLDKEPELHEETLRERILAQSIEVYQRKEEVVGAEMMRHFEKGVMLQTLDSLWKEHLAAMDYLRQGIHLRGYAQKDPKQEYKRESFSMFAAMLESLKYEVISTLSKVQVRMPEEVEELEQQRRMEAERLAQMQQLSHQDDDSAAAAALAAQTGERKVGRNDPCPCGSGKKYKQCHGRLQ

Row | SMILES | Percent Effect [1] | Percent Effect [2] | Percent Effect [3] | Percent Effect [4] | Percent Effect [5] | Percent Effect [6] | Percent Effect [7] | Percent Effect [8] | Percent Effect [9] | Percent Effect [10] | Percent Effect [11]
1 | COc1ccc(C2(NC(=O)CCn3cncn3)CCCCC2)cc1 | -4.12% | 9.46% | 4.65% | 7.71% | 0.79% | 1.62% | 11.2% | -2% | 3.23% | 11.7% | -14.1%
2 | CCCC(C)(C)NC(=O)c1ccc(CC2CC(=O)NC2=O)cc1 (configuration not stated) | -8.33% | 8.22% | 6.89% | 23.9% | 3.53% | 2.27% | 15.1% | 13.9% | 3.23% | 10% | -5.88%
3 | Cc1cc(O)nc(C2CCCN(Cc3ccncc3)C2)n1 (configuration not stated) | -0.276% | 14.9% | 4.7% | -7.91% | 3.75% | -0.696% | 10.4% | -0.951% | 1.07% | 11.7% | -12.3%
4 | Cc1nc(CCCNC(=O)C2CC(=O)N(C(C)(C)C)C2)sc1C (configuration not stated) | -3.07% | 5.48% | -0.283% | 4.12% | -3.57% | -2% | 7.79% | 12.9% | 5.21% | 13.6% | -5.51%
5 | Cc1oc(C(=O)O)cc1S(=O)(=O)Nc1cc(Cl)ccc1F | -4.85% | 5.2% | -3.17% | 6.3% | 0.374% | -1.42% | -6.59% | 2.33% | 3.88% | 2.44% | -4.3%
6 | N#Cc1ccc(CN2CCN(C(=O)C3CCC3)[C@@H]3CS(=O)(=O)C[C@@H]32)cc1 | -4.22% | 5.2% | 3.66% | 3.04% | -5.61% | -20.7% | 8.98% | 14.4% | 4.3% | 8.64% | -1.71%
7 | Cn1cc(CN2CC3(CCN(C(=O)c4cscn4)C3)C2)cn1 | -1.74% | 19.2% | -7.29% | 10.7% | 3.77% | -3.19% | 9.85% | 4.08% | 10.4% | 16.1% | -10.8%
8 | Cc1cccc(OCCC(=O)NCC(C)(C)C(N)=O)c1 | -3.42% | 10.5% | 1.54% | 16.5% | 1.13% | 2.68% | 8.19% | -23.5% | 4.41% | -41.5% | -10.8%
9 | CCc1nnc2n1CCN(C(=O)c1ccc3[nH]cnc3c1)C2 | -7.1% | 12.5% | -11.5% | 41.5% | 6.9% | 3.97% | 10.2% | 0.294% | 3.16% | 15.4% | -13.2%
10 | Cc1cc(NC(=O)CN2CCN(c3nccs3)C(C)C2)n(C)n1 (configuration not stated) | -1.17% | -2.7% | -3.28% | 12% | 0.279% | 0.924% | 4.49% | -4.36% | 1.98% | 3.66% | 10.5%
11 | Cc1nn(C)c(N(C)C)c1CNCc1cccnc1 | -5.22% | -2.7% | -6.42% | -9.25% | -5.38% | -1.74% | 12.4% | -10.3% | -4.3% | -6.17% | -0.598%
12 | O=C(c1ccccc1N1CCOCC1)N1CCCC(n2cccn2)C1 (configuration not stated) | -5.13% | 2.7% | -10.8% | 3.15% | -1.98% | -0.802% | 3.06% | 12.4% | 5.42% | 13.6% | -3.66%
13 | Cc1ccc(CNCc2nnc3n2CCCC3C(F)(F)F)s1 (configuration not stated) | -1.65% | 8% | -7.92% | 8.27% | 5.36% | 4.69% | 18% | 11.4% | 9.29% | 21% | -5.37%
14 | CC(=O)N1CCOCC2(CN(Cc3ccc(C)o3)CCO2)C1 (configuration not stated) | -8.61% | 2.67% | 0.553% | -4.1% | 0.591% | 0.699% | 1.67% | 17.8% | 3.19% | 1.28% | -4.82%
15 | CCOCC(O)CN1CCN(C(=O)c2cccc(F)c2)CC1 (configuration not stated) | -1.53% | 2.7% | -2.77% | -2.18% | 7.92% | -2.86% | 5.17% | 13.8% | 0.529% | -9.76% | -2.68%
16 | c1ccc(OCCCNCCn2cccn2)cc1 | -4.38% | 1.27% | -0.45% | 4.63% | 4% | -2.8% | 3.94% | -1.21% | 5.21% | 10.1% | -18.9%
17 | CCc1ncnc2c1CCN(C(=O)Cc1ccccn1)CC2 | -1.33% | 4% | -1.05% | 1.52% | -0.786% | -9.33% | 11.8% | 12.9% | 1.06% | -5.13% | -2.69%
